Assay results reported in PubChem BioAssay (NCI).
This is part of a sample that, as a whole, favours compounds with a hit. Of some 83,000 tested, about 20% had one in any assay.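 In brief: 96-well plates, 48 h treatment, single concentration, percent growth endpoint.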 A number with no mark means an inactive call. Active and inactive are the calls of the source. The calls were made as follows: active = growth percent below 10; inactive = the rest.

Legend:
Assay in all cases: NCI-60 one-dose screen, 48 h (100 = growth as untreated, 0 = no growth, -100 = all killed)
Settings in all cases: 10 µM unless noted
[1] = test system: NCI-H23 lung
[2] = test system: NCI-H226 lung
[3] = test system: NCI-H322M lung
[4] = test system: HOP-62 NSCLC
[5] = test system: NCI-H460 lung
[6] = test system: NCI-H522 lung
[7] = test system: A549/ATCC NSCLC
[8] = test system: 786-0 renal
[9] = test system: COLO 205 colon
[10] = test system: DU-145 prostate
[11] = test system: K-562 leukemia
[12] = test system: MALME-3M melanoma
[13] = test system: MDA-MB-231 breast
[14] = test system: RXF 393 renal
[15] = test system: SF-268 CNS
[16] = test system: SF-295 CNS
[17] = test system: SF-539 CNS
[18] = test system: UACC-257 melanoma
[19] = test system: M14 melanoma

| SMILES | growth [1] | growth [2] | growth [3] | growth [4] | growth [5] | growth [6] | growth [7] | growth [8] | growth [9] | growth [10] | growth [11] | growth [12] | growth [13] | growth [14] | growth [15] | growth [16] | growth [17] | growth [18] | growth [19] |
| --- | --- | --- | --- | --- | --- | --- | --- | --- | --- | --- | --- | --- | --- | --- | --- | --- | --- | --- | --- |
| COc1ccc2[nH]c(O)c(N=NC(=O)Cn3c(-c4ccccc4)nc4cc(C)ccc43)c2c1 | 13.4% | 11.7% | 49.5% | 47.9% | 44.3% | 57% | 15.3% | 4.55% (active) | 64.5% | 38.2% | 12.3% | -48% (active) | -26.3% (active) | -35.6% (active) | 38.5% | 44.9% | -28.1% (active) | 21.7% | 9.19% (active) |
| CCCn1cc(-c2nc(Nc3ccc(C(=O)NCCCCNc4cccc5c4C(=O)N(C4CCC(=O)NC4=O)C5=O)cc3)nc3[nH]ccc23)cn1 (centres undefined) | 65.3% | 20.9% | 7.64% (active) | -1.38% (active) | 107% | 27% | 21.1% | 22.9% | -10.3% (active) | 64.1% | 15.8% | -24.4% (active) | -23.3% (active) | 34.9% | 28.2% | 28.3% | 26.6% | 96.4% | 21.4% |
| CC(=O)c1cccc(NC(=O)CCC(=O)NS(=O)(=O)c2ccc(C)cc2)c1 | 108% | 108% | 109% | 98.6% | 120% | 102% | 100% | 105% | 113% | 122% | 101% | 103% | 107% | 132% | 134% | 104% | 105% | 103% | 102% |
| O=C(C1=CNC(=S)NC1c1ccc(O)cc1)c1cc2ccccc2oc1=O (centres undefined) | 102% | 95.7% | 106% | 91.4% | 108% | 90% | 101% | 109% | 102% | 110% | 90.9% | 108% | 105% | 109% | 97.5% | 98.8% | 91.9% | 107% | 96.4% |
| COC1=C[C@]23CCC(=O)N2CCc2cc4c(cc2[C@@H]3[C@@H]1OC(=O)[C@H](C)O)OCO4 | 9.59% (active) | 11% | 69.7% | 46.6% | -5.4% (active) | -48.1% (active) | 7.1% (active) | 22.7% | 28.4% | 31.7% | 7.08% (active) | -28.6% (active) | 61.8% | 5.61% (active) | 66.2% | 29.7% | -34.5% (active) | 27.9% | 10.4% |
| COc1ccc(/C=C/c2nc3ccccc3c(=O)n2CC(=O)Nc2ccc(OC)cc2)cc1 | 53.9% | 61.1% | 83.3% | 51.7% | 50.8% | 70.3% | 46.9% | -12.7% (active) | 87.8% | 77.2% | 95.3% | 73.7% | 27.3% | 70.5% | 71.4% | 74.6% | -18.5% (active) | 103% | 90.3% |
| O=C(CN1C(=O)/C(=C/c2ccccc2Cl)SC1=S)N1CCOCC1 | 98% | 77.9% | 95.3% | 116% | 107% | -74.8% (active) | 97.8% | 80.4% | 100% | 78.1% | 27% | 76.3% | 94.3% | 77.4% | 106% | 107% | 91.7% | 94.3% | 85.3% |
| C=C1CCC2C3(C)COC(c4ccccc4)OC3CCC2(C)C1CC(NCc1ccccc1)C1=CCOC1=O (centres undefined) | 80.8% | 63.6% | 90.8% | 85.1% | 97% | 77.6% | 75.9% | 79.3% | 88.3% | 98.7% | 58.8% | 92.4% | 71.5% | 78.5% | 82.4% | 72% | 89.2% | 71.7% | 76% |
| C=C1CC[C@@H]2[C@]3(C)COC(c4cn[nH]c4-c4cccc(Br)c4)O[C@@H]3CC[C@@]2(C)[C@@H]1C/C=C1/C(=O)OCC1O (some centres undefined) | -94.5% (active) | -88.4% (active) | -0.559% (active) | -58.3% (active) | -68.9% (active) | -56% (active) | -17.4% (active) | -95.5% (active) | -58.3% (active) | -85.5% (active) | -2.18% (active) | -74.5% (active) | -47.3% (active) | -90.8% (active) | -22.7% (active) | -78.6% (active) | -97.8% (active) | -72% (active) | -75.7% (active) |
| O=C(NN1C(=O)/C(=C/C=C/c2ccc([N+](=O)[O-])o2)SC1=S)c1ccccc1O | -86.1% (active) | -71.2% (active) | -63% (active) | -53.5% (active) | -55.7% (active) | -90.7% (active) | -58.2% (active) | -89.5% (active) | -82.1% (active) | -100% (active) | 7.19% (active) | -95% (active) | -93.1% (active) | -94.5% (active) | -81.4% (active) | -48.2% (active) | -100% (active) | -85% (active) | -81.3% (active) |
| C=C1CCC2C3(C)COC(c4ccccc4)OC3CCC2(C)C1CC(Sc1ccccc1)C1=CCOC1=O (centres undefined) | 44.2% | 10.6% | 80.5% | 88.6% | 84.6% | 3.01% (active) | 35.3% | 52.3% | 71.3% | 70.6% | 7.88% (active) | 92.8% | 62.5% | 72.7% | 83.3% | 62.7% | 17.7% | 63.8% | 53.7% |
| CCCSc1nc(Nc2ccc(S(N)(=O)=O)cc2)c(C#N)c(-c2cc(OC)c(OC)c(OC)c2)n1 | 43.4% | 32.7% | 51.7% | 32.5% | 16.5% | 18.2% | 17.9% | 41.5% | 8.62% (active) | 26.2% | 2.89% (active) | -2.83% (active) | 43.9% | -2.49% (active) | 45.2% | 14.1% | 37% | 42% | 18.3% |
| Clc1cccc(N/N=C/c2c[nH]c3ccc(Br)cc23)n1 | 39.8% | 22.4% | 51.6% | 54.1% | 12.9% | -27.8% (active) | 30.2% | 13% | 31.9% | 64.1% | -26% (active) | 39% | -67.7% (active) | 31.6% | 40.8% | -9.75% (active) | -1.26% (active) | 57.6% | 15.2% |
| C=C1CC[C@@H]2[C@]3(C)COC(c4cn[nH]c4-c4ccc(F)cc4)O[C@@H]3CC[C@@]2(C)[C@@H]1C/C=C1/C(=O)OCC1O (some centres undefined) | -67.3% (active) | -83.5% (active) | 44% | -10.7% (active) | -63.5% (active) | -59.7% (active) | -14.2% (active) | -89.2% (active) | -39.4% (active) | -23% (active) | -24.2% (active) | -44.7% (active) | -40.5% (active) | -86% (active) | 16.9% | -26.8% (active) | -83.2% (active) | -44.6% (active) | -63.4% (active) |
| Cc1ccc2c(c1)nc(-c1ccccc1)n2CC(=O)N=Nc1c(O)[nH]c2ccc(Br)cc12 | -80.1% (active) | -72.4% (active) | -46.4% (active) | -58.7% (active) | -22.4% (active) | -60.7% (active) | -45.4% (active) | -88.1% (active) | -63% (active) | -10.8% (active) | -7.04% (active) | -85.7% (active) | -76.4% (active) | -79.9% (active) | 0.768% (active) | -80.6% (active) | -91.1% (active) | -51.5% (active) | -54.6% (active) |
| CC1CN(c2oc(-c3ccc([N+](=O)[O-])cc3)nc2C#N)CC(C)O1 (centres undefined) | 97.9% | 102% | 96.9% | 98.9% | 107% | 100% | 102% | 104% | 109% | 117% | 105% | 95.7% | 95.9% | 108% | 107% | 95.5% | 93.9% | 102% | 103% |
